# According to PubChem BioAssay (EPA / NIEHS):
# Results filed as inconclusive are left out. Active and inactive are the calls of the source. The calls were made as follows, unless noted: active = hit-call score of the fitted dose curve at least 0.9, where 1 is the maximum; inactive = score below 0.9.
# Columns and labels:
# [1] = target: human CYP19A1, CYP19A1 (gene 1588) (UniProt P11511); assay: NVS_ADME_hCYP19A1: NovaScreen (NVS) CYP450-related Enzyme Activity (ADME) Assay for human CYP19A1 (AID 2283098; active = hit-call score of the fitted dose curve at least 0.9, where 1 is the maximum;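 as to AC50: potency for inhibitors seen as loss of fluorescent enzyme signal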)
# Chain of human CYP19A1, CYP19A1 (gene 1588) (P11511 whole entry, looked up): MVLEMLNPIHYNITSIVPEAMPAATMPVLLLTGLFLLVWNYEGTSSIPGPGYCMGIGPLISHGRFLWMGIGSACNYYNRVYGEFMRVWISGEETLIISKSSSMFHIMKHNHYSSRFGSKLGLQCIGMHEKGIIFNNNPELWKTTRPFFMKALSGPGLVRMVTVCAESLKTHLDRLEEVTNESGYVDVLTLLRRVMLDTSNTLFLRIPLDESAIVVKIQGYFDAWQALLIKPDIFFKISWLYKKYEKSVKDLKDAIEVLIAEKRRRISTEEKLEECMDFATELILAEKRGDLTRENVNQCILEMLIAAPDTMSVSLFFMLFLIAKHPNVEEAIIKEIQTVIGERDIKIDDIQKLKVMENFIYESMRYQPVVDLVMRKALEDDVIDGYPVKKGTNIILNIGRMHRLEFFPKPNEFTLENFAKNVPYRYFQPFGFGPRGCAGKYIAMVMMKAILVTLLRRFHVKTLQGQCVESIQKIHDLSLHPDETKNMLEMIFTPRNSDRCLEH
# Method in brief: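 Primary testing was in duplicate at a single 10 uM concentration, with actives followed up in concentration-response series. Fluorescence read-out of recombinant enzyme activity at 0.5 h, cell-free. Acetonitrile was the negative-control baseline.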
# [2] = read-out: Monocyte Chemoattractant Protein-1 (MCP1), CCL2 (gene 6347); assay: BSK_LPS_MCP1: BioMAP Diversity Plus: LPS Assay for Monocyte Chemoattractant Protein-1 (MCP1) Biomarker Activity (AID 2283081); conditions: primary human HUVEC with PBMC; actives raise or lower the signal;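 as to AC50: secreted MCP-1 protein quantified by ELISA in culture supernatant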
# Method in brief: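 HUVEC plus PBMC co-culture (human primary cells, LPS system) exposed to test chemical for 24 h; MCP-1 measured by ELISA. Bidirectional curve fitting against DMSO baseline; parallel SRB total-protein staining flags overt cytotoxicity.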
# [3] = BSK_LPS_PGE2: BioMAP Diversity Plus: LPS Assay for Prostaglandin E2 (PGE2) Biomarker Activity (AID 2283082); conditions: primary human HUVEC with PBMC; actives raise or lower the signal
# Method in brief: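 Compounds were added to the LPS co-culture of endothelium and PBMC, and PGE2 was measured by ELISA after 24 h. Responses in either direction were fitted with DMSO as baseline.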
# [4] = read-out: Tissue Factor, F3 (gene 2152); assay: BSK_LPS_TissueFactor: BioMAP Diversity Plus: LPS Assay for Tissue Factor Biomarker Activity (AID 2283084); conditions: primary human HUVEC with PBMC; actives raise or lower the signal
# Method in brief: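 Human umbilical vein endothelial cells co-cultured with peripheral blood mononuclear cells were dosed and stimulated with LPS. Cell-surface CD142 was quantified by ELISA at 24 h. Activity was fitted bidirectionally against DMSO baseline.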
# [5] = read-out: Vascular cell adhesion molecule 1 (VCAM1), VCAM1 (gene 7412); assay: BSK_LPS_VCAM1: BioMAP Diversity Plus: LPS Assay for Vascular cell adhesion molecule 1 (VCAM1) Biomarker Activity (AID 2283086); conditions: primary human HUVEC with PBMC; actives raise or lower the signal
# Method in brief: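 Cells are dosed in an LPS-stimulated endothelial/mononuclear co-culture and, after 24 h, VCAM-1 is quantified by ELISA. Activity in either direction is fitted relative to the DMSO negative control.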
# CD38, CD38 (gene 952) = assay: BSK_SAg_CD38: BioMAP Diversity Plus: SAg Assay for CD38 Biomarker Activity (AID 2283087); conditions: primary human HUVEC with PBMC; actives raise or lower the signal
# Method in brief: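 CD38 quantified by ELISA (fluorescence) in a superantigen-activated endothelial cell–PBMC co-culture at 24 h post-dose. Activity fitted in both directions relative to DMSO; parallel SRB and Alamar Blue cytotoxicity read-outs.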
# CD40, CD40 (gene 958) = assay: BSK_SAg_CD40: BioMAP Diversity Plus: SAg Assay for CD40 Biomarker Activity (AID 2283088); conditions: primary human HUVEC with PBMC; actives raise or lower the signal
# Method in brief: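 Human umbilical vein endothelial cells co-cultured with PBMC; CD40 levels measured by ELISA with fluorescence read-out 24 h after chemical dosing. Gain or loss of signal fitted bidirectionally against DMSO baseline.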
# [6] = read-out: Monocyte Chemoattractant Protein-1 (MCP1), CCL2 (gene 6347); assay: BSK_SAg_MCP1: BioMAP Diversity Plus: SAg Assay for Monocyte Chemoattractant Protein-1 (MCP1) Biomarker Activity (AID 2283090); conditions: primary human HUVEC with PBMC; actives raise or lower the signal
# Method in brief: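 Values derive from bidirectional fitting of ELISA-measured MCP1 against DMSO controls. Readings were taken 24 h after dosing human vascular endothelial cells co-cultured with peripheral blood mononuclear cells under superantigen stimulation.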
# [7] = read-out: Monokine induced gamma interferon (MIG), CXCL9 (gene 4283); assay: BSK_SAg_MIG: BioMAP Diversity Plus: SAg Assay for Monokine induced gamma interferon (MIG) Biomarker Activity (AID 2283092); conditions: primary human HUVEC with PBMC; actives raise or lower the signal
# Method in brief: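 Values reflect bidirectional fitting of ELISA-measured MIG against DMSO vehicle, taken 24 h after dosing of a co-culture of human umbilical vein endothelial cells and peripheral blood mononuclear cells.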
# [8] = BSK_SAg_PBMCCytotoxicity: PBMC Cytotoxicity Assessment in the BioMAP Diversity Plus: SAg Assay (AID 2283093); conditions: primary human HUVEC with PBMC;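 also: PBMC viability measured as Alamar Blue reduction fluorescence at 546/580 nm; fitted both ways against DMSO so a hit may be loss or gain of signal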;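 as to AC50: PBMC superantigen activated with SEB plus TSST-1 one hour after compound addition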
# Method in brief: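 Alamar Blue reduction (6 h, ex/em 546/580 nm) read after 90 h culture of PBMC pre-dosed 1 h then stimulated with SEB plus TSST-1, 20 ng/mL each. Gain or loss of signal fitted relative to DMSO.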
# [9] = read-out: Interleukin-8 (IL8), CXCL8 (gene 3576); assay: BSK_SAg_IL8: BioMAP Diversity Plus: SAg Assay for Interleukin-8 (IL8) Biomarker Activity (AID 2283094); conditions: primary human HUVEC with PBMC; actives raise or lower the signal
# Method in brief: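 Chemicals were dosed onto a human endothelial–PBMC co-culture, and IL-8 was quantified by ELISA after 24 h. Both increases and decreases were fitted relative to DMSO.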
# [10] = BSK_SAg_Proliferation: Cell Proliferation Assessment in the BioMAP Diversity Plus: SAg Assay (AID 2283095); conditions: primary human HUVEC with PBMC;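 also: relative cell number as total protein by SRB absorbance in sub-confluent culture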
# Method in brief: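 Absorbance of sulforhodamine B at 560 nm reports total protein in a human vascular endothelial/PBMC co-culture after 96 h chemical exposure. Gain or loss of signal is fitted in both directions against DMSO.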
# [11] = BSK_SAg_SRB: Viability Assessment in the BioMAP Diversity Plus: SAg Assay (AID 2283096); conditions: primary human HUVEC with PBMC;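 also: cells read one day after compound addition; hits may be either gain or loss of signal compared with DMSO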
# Method in brief: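 SRB absorbance at 560 nm served as the viability read-out. Cells (HUVEC plus peripheral blood mononuclear cells) were TCA-fixed and stained 24 h post-dosing; activity fitted in both directions against DMSO controls.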
compound,measurement,setting,value
CN1C(=O)c2ccccc2C1=O,outcome,[1],inactive
CCCCCCC(=O)c1ccccc1,AC50,[1],5.7 µM (active)
CC(C)(C)CC(C)(C)c1ccc(OCCOCC[N+](C)(C)Cc2ccccc2)cc1,AC50,[2],7.38 µM (active)
same,outcome,[3],inactive
same,AC50,[4],9.04 µM (active)
same,AC50,[5],9.18 µM (active)
same,AC50,"CD38, CD38 (gene 952)",5 µM (active)
same,AC50,"CD40, CD40 (gene 958)",5 µM (active)
same,AC50,[6],5 µM (active)
same,AC50,[7],6.44 µM (active)
same,AC50,[8],3.23 µM (active)
same,AC50,[9],2.46 µM (active)
same,AC50,[10],0.773 µM (active)
same,AC50,[11],8.46 µM (active)
CC1(C)C2=CCCC(C)(C)[C@]23CC[C@H]1C3,outcome,[2],inactive
same,outcome,[3],inactive
same,outcome,[4],inactive
same,outcome,[5],inactive
same,outcome,"CD38, CD38 (gene 952)",inactive
same,outcome,"CD40, CD40 (gene 958)",inactive
same,outcome,[6],inactive
same,outcome,[7],inactive
same,AC50,[8],35.6 µM (active)
same,outcome,[9],inactive
same,AC50,[10],31.6 µM (active)
same,outcome,[11],inactive
c1ccc(Oc2ccccc2)cc1,outcome,[2],inactive
same,outcome,[3],inactive
same,outcome,[4],inactive
same,outcome,[5],inactive
same,outcome,"CD38, CD38 (gene 952)",inactive
same,outcome,"CD40, CD40 (gene 958)",inactive
same,outcome,[6],inactive
same,outcome,[7],inactive
same,outcome,[8],inactive
same,outcome,[9],inactive
same,outcome,[10],inactive
same,outcome,[11],inactive
CS(C)=O,outcome,[1],inactive
C[C@@H]1CCN(C(=O)[C@H](CCCN=C(N)N)NS(=O)(=O)c2cccc3c2NC[C@H](C)C3)[C@@H](C(=O)O)C1,outcome,[2],inactive
same,outcome,[3],inactive
same,outcome,[4],inactive
same,outcome,[5],inactive
same,outcome,"CD38, CD38 (gene 952)",inactive
same,outcome,"CD40, CD40 (gene 958)",inactive
same,outcome,[6],inactive
same,outcome,[7],inactive
same,outcome,[8],inactive
same,outcome,[9],inactive
same,outcome,[10],inactive
same,outcome,[11],inactive
CC(C=O)Cc1ccc(C(C)(C)C)cc1 (stereo not given),outcome,[2],inactive
same,outcome,[3],inactive
same,outcome,[4],inactive
same,outcome,[5],inactive
same,outcome,"CD38, CD38 (gene 952)",inactive
same,outcome,"CD40, CD40 (gene 958)",inactive
same,outcome,[6],inactive
same,outcome,[7],inactive
same,AC50,[8],20 µM (active)
same,outcome,[9],inactive
same,outcome,[10],inactive
same,outcome,[11],inactive
C1=CC2C3C=CC(C3)C2C1 (stereo not given),outcome,[2],inactive
same,outcome,[3],inactive
same,outcome,[4],inactive
same,outcome,[5],inactive
same,outcome,"CD38, CD38 (gene 952)",inactive
same,outcome,"CD40, CD40 (gene 958)",inactive
same,outcome,[6],inactive
same,outcome,[7],inactive
same,outcome,[8],inactive
same,outcome,[9],inactive
same,outcome,[10],inactive
same,outcome,[11],inactive
